In the library only some 3.4% were active in any assay of this set; here they are far more common.
VDR inh – inhibitors of human vitamin D receptor. Potency, µM, without a hit: max response, negative = inhibition, usual class: inhibitors. P11473. VDR-SRC2-3 peptide fluorescence polarization, 2 h. 400,000 tested, 0.93% active; note: % is set by controls: 0 for no effect and ±100 for the full control effect
Target sequence (P11473 whole entry, looked up): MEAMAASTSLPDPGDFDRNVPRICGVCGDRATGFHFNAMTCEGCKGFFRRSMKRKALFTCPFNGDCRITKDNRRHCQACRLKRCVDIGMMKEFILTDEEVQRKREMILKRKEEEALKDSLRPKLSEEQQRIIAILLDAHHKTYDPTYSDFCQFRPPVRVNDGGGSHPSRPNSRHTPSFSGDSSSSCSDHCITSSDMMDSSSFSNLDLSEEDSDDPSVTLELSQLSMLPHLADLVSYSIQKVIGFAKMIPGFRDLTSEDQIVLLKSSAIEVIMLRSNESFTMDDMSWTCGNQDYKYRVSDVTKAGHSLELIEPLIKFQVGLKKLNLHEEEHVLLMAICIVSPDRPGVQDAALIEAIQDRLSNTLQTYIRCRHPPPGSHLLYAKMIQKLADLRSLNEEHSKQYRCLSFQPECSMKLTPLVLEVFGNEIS
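Reagent solutions, kept cold and dark, are dispensed first; compounds are then pinned in at 23 nl, plates briefly spun, and incubated 2 h at ambient temperature. Inhibition of VDR–SRC2-3 peptide binding is read by fluorescence polarization.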
GLS inh – inhibitors of human glutaminase (GLS). AID 624170. O94925. Potency, µM (series often up to 45.5 µM), inactives show at the highest dose activity change, negative = inhibition, most hits filed as inhibitors. 410,000 tested, 0.21% active. GLS enzymatic activity, qHTS titration; note: % is set by controls: 0 for no effect and ±100 for the full control effect
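Coupled fluorescence readout: glutamate oxidase/HRP/Amplex Red detect glutamate formed by hKGA from L-glutamine (1 mM solution added). Buffer 45 mM KH2PO4 pH 8.2, 0.02% Tween-20; reads at t0 and 30 min RT.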
KAT2A inh – GCN5L2 (KAT2A) acetyltransferase inhibition; GCN5L2 HAT assay, ThioGlo1 CoA-SH fluorescence; AID 504327; Potency, µM (doses to about 58.9 µM), for inactives: at the top dose activity change, negative = inhibition, actives largely listed as inhibitors; 390,000 tested, 0.21% active; note: % is set by controls: 0 for no effect and ±100 for the full control effect
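Compounds, pin-transferred from DMSO stocks, meet 20nM GCN5L2 for 15 min before the reaction begins with H3(1-25) peptide (75uM) and acetyl-CoA (70uM). Thiol-reactive ThioGlo1 reports CoA release over 20 min at room temperature.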
Mito fusion yeast – inhibitors of mitochondrial division or activators of mitochondrial fusion. S. cerevisiae fusion-defective mutant growth rescue, CellTiterGlo 48 h. 320,000 tested, 0.23% active. Potency, µM (doses to about 46.1 µM), without a hit: at the top dose growth rescue (activation), most hits filed as activators; note: % of control where 0% means no effect; nearly all actives have a fitted effect of over 45% in size
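Temperature-sensitive fusion-defective S. cerevisiae (e.g. fzo1-1, mgm1-5) were grown with compound in YPEG medium (3% ethanol, 3% glycerol) for 48 hours at 37C. Growth rescue was measured as viability by CellTiterGlo luminescence after 10 minutes at ambient.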
PLK1 PBD block – inhibitors of human PLK1 polo-box domain binding; Potency, µM, for the others: max response, negative = inhibition, usual class: inhibitors; 360,000 tested, 2.8% active; P53350; Plk1 PBD binding of FITC phosphopeptide, fluorescence polarization; note: series mostly up to about 57 µM; % is set by controls: 0 for no effect and ±100 for the full control effect; nearly all actives have a fitted effect of over 65% in size
PKM2 act – increases activity of human pyruvate kinase M2 | P14618 | purified PKM2, Kinase-Glo ATP luminescence, activation; response scale: 0% is enzyme alone, no compound | Potency, µM (titrated, usually from 57.5 µM), inactives show at the top dose activation, hits mostly activators | 260,000 tested, 0.34% active; note: % is set by controls: 0 for no effect and ±100 for the full control effect; nearly all actives have a fitted effect of over 55% in size
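Kinase-Glo luminescence reports ATP generated from ADP (0.1 mM) and PEP (0.5 mM) by purified hPK-M2 after 1 h at room temperature, pH 7.2 imidazole buffer; intermediate enzyme activity allows detecting inhibitors and activators.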
* = called active by the depositor; u = inconclusive; x = not tested or not shown; ! = not active in a repeat; [ ] = remark or other dose. Calls come from the whole dose curve; as a rule, active = well fitted curve in the direction sought with a large enough effect; inconclusive = small, poorly fitted or top-dose-only effect, or another doubt; inactive = no such curve, though single readings can be large; an effect the other way counts as inactive or inconclusive. Potency is the fitted concentration of half-maximal effect.

SMILES	VDR inh	GLS inh	KAT2A inh	Mito fusion yeast	PLK1 PBD block	PKM2 act
O=C(O)c1c2c(nc3ccccc13)/C(=C/c1ccc(OC(F)F)cc1)CCC2	1%	-3%	-4%	0%	-11%	2%
COc1ccc(-n2nnnc2S(=O)(=O)CC(=O)N2CCCCC2)cc1	u	1%	-5%	-5%	12µM*	7%
Cc1ccccc1-c1cnc(C(O)c2ccc(F)c(F)c2)[nH]1 (stereo not drawn)	x	-2%	x	x	-13%	x
CC(=O)Oc1oc(-c2ccccc2)nc1/C=N/c1ccccn1	22µM*	36%	-9%	-2%	9.5µM*	-5%
O=C(O)CO	2%	x	3%	x	x	x
Cc1ccc(C)c(C(=O)CSc2n[nH]c(C)n2)c1	u	-4%	-15%	0%	u	-3%
CC1CCCN(CCC(=O)c2ccc(Br)cc2)C1 (stereo not drawn)	79µM*	-13%	-18%	-3%	3.4µM*	0%
O=C(COC(=O)c1ccccc1SCC(=O)NC1CCS(=O)(=O)C1)NC1CCS(=O)(=O)C1 (stereo not drawn)	9%	-4%	-9%	-1%	-7%	-30%
O=C(CN1CCCc2ccccc21)NC(=O)NC1CCCCC1	-28%	1%	6%	-5%	27µM*	6%
CCOC(=O)O[C@@H](C)OC(=O)[C@@H]1N2C(=O)[C@@H](NC(=O)[C@@H](N)c3ccccc3)[C@H]2SC1(C)C	-1%	-1%[20 µM]	4%[21.4 µM]	x	x	x
CCC(=O)NC(=S)Nc1ccccc1OC	-16%	8%	-26%	5%	24µM*	-1%
O=C(COC(=O)CNS(=O)(=O)c1ccc(Br)cc1Cl)NC1CCCC1	17%	2%	-1%	2%	-19%	x
C/C(=N/NS(=O)(=O)c1cc(C)ccc1C)c1ccncc1	u	10%	-9%	-5%	15µM*	1%
CCCc1cc(=O)[nH]c2nnc(SCC(=O)Nc3ccc4c(c3)OCCO4)n12	-23%	-1%	2%	-6%	-6%	x
Cc1ccc(/C(=N\O)c2oc3c(C)c4oc(=O)cc(C)c4cc3c2C)cc1	-6%	-9%	-13%	7.1µM*	2%	5%
Cc1cc(N=NC(=O)c2ccccc2O)c2ccccc2c1O	-4%	30%	-11%	-2%	27µM*	-11%
CCN(CC)C(=O)CSc1nc(-c2cccs2)cc(-c2cccs2)c1C#N	u	u	-20%	22%	12µM*	8%
CCOC(=O)c1c(-c2cccc([N+](=O)[O-])c2)csc1N	-25%	39%	-10%	27%	30µM*	0%
CCOC(=O)C1=CCC(c2cccc(C)c2)N(S(=O)(=O)c2ccc(C)cc2)C1 (stereo not drawn)	x	-5%	x	x	-13%	x
COCCN1CCN(C(=O)c2ccc3oc(CCc4ccccc4)nc3c2)CC1	-12%	0%	-19%	-3%	4%	-1%
CCC1=Nc2cc(C(=O)NC3CCC(C)CC3)ccc2Sc2ccc(C)cc21 (stereo not drawn)	11%	9%	-14%	x	x	x
OCCC1CN(CCCn2cccn2)CCN1C1CCCCC1 (stereo not drawn)	0%	-1%	25µM*	-2%	-7%	-1%
O=C(CN(Cc1ccco1)C(=O)CNS(=O)(=O)c1ccc(Cl)cc1)NCc1ccc(F)cc1	-22%	41%	x	x	27µM*	x
CC(=O)Oc1cc2oc(=O)c3c(c2cc1Cl)CCC3	-16%	-10%	-9%	2%	6µM*	12%
CC(=O)Nc1ccc(S(=O)(=O)NCC(=O)N2CCN(S(=O)(=O)c3cccs3)CC2)cc1	-8%	0%	-3%	6%	15µM*	x
SMILES	VDR inh	GLS inh	KAT2A inh	Mito fusion yeast	PLK1 PBD block	PKM2 act
C[n+]1ccc(/C=C/c2ccc3ccccc3c2)cc1	u	x	28µM*	x	x	x
Oc1ccc2cccnc2c1	-6%	20%	-11%	-2%	27µM*	-5%
Cc1ccccc1-c1nnc(SCC(=O)Nc2cccnc2Cl)o1	5%	-4%	1%	x	10%	x
CCCc1cc(C(N)=O)c(NC(=O)c2ccco2)s1	-6%	8%	-5%	7%	27µM*	-1%
Cc1ccc(-c2nc3ncccn3c2Nc2ccccc2C)o1	-8%	9%	-10%	8%	-17%	11µM*
CC(C)OCCc1cccc[n+]1[O-]	x	0%	x	x	-14%	x
Cc1ccccc1-c1cc(N(C)Cc2ccco2)ncn1	45µM*	x	-4%	x	x	x
CCCNC(=O)c1cc(OC)c(OC)cc1[N+](=O)[O-]	-5%	14%	-3%	-1%	-1%	-1%
Cc1cc(C=O)c(C)n1-c1cc(C(=O)O)cc(C(=O)O)c1	10%	18µM*	-9%	0%	u	-2%
CCCC(=O)NC(=S)Nc1cccc(NC(=O)c2ccccc2Cl)c1	-14%	5%	0%	9%	-3%	-7%
CC(C)N(Cc1cnn(C)c1)Cc1nc(COc2ccccc2)no1	-13%	4%	-2%	1%	21µM*	-4%
O=C(CSc1nccc(=O)[nH]1)c1ccco1	-10%	-1%	-8%	16%	-17%	2%
CC(=O)C1=C(c2ccc(Cl)c(Cl)c2)N(C(C)=O)n2cnnc2S1	u	u	5%	x	x	x
CNc1nc(-c2ccccc2C(F)(F)F)nc2ccccc12	0%	x	-4%	x	x	x
O=[N+]([O-])c1ccc(NCCNS(=O)(=O)c2ccccc2)cc1	-6%	4%	-25%	-1%	-6%	9%
CC(=O)Nc1ccc(SCCCC(=O)c2ccccc2)cc1	-19%	3%	-5%	11%	13µM*	2%
CC(CN(C)C)CN1c2ccccc2S(=O)(=O)c2ccccc21 (stereo not drawn)	x	-7%	x	x	x	x
CC1(C)SC2C(C(=O)O)N=C(Cc3ccccc3)N2C1C(=O)O (stereo not drawn)	5%	16µM*	x	x	-4%	x
CS(=O)(=O)Nc1cccc(-c2nc(NCc3ccccc3)c3ccccc3n2)c1	50µM*	x	u	x	x	x
CCc1ccc(-c2nc(CN3CCCC(C(=O)N4CCN(c5cc(Cl)ccc5C)CC4)C3)c(C)o2)cc1 (stereo not drawn)	-12%	-5%	-9%	x	x	x

Screening results as filed in PubChem.
